The whole screen tested about 2,100 compounds, of which about 940 (45%) were called active. Inconclusive results (about 48%) are left out. So high a share suggests a set chosen from earlier hits. Some of the results follow. Unmarked numbers belong to inactive results. Calls come from the whole dose curve; as a rule, active = well fitted inhibition curve with a large enough effect; inconclusive = small, poorly fitted or top-dose-only effect; inactive = no such curve, though single readings can be large or run the other way.
Assay: Confirmatory qHTS for Inhibitors of ATXN expression; note: nearly all actives have a fitted effect of over 65% in size;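 for activity change, negative = inhibition: 0% = DMSO vehicle wells and -100% = medium-only wells without cells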
Details: ATXN2-luciferase reporter cells, luminescence, 24 h; series mostly up to 11.5 µM; activity change, negative = inhibition: at the top concentration
Method in brief: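 A titration, incubated 24 h with reporter cells expressing ATXN2-luciferase. Luminescence (SteadyGlo) gives ATXN2 expression, multiplexed GF-AFC fluorescence gives viability; normalised to DMSO and medium-only wells.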
Potency is the fitted concentration of half-maximal effect.

Row | SMILES | Potency | activity change, negative = inhibition
1 | Cc1ccc2c(c1)C1CN(C)CCC1N2C(=S)NC(=O)c1ccc(Br)cc1 (centres undefined) |  | -21.5%
2 | Cc1ccc(C(C)C)c(OCc2ccc(C(=O)N/N=C/c3ccc(O)c(O)c3)cc2)c1 | 2.51 µM (active) | 
3 | COc1ccc(/C=N/Nc2cc(N3CCCC3)nc(N3CCCC3)n2)cc1 | 3.16 µM (active) | 
4 | CC(C)(C)c1ccc(Oc2ccc(N)cn2)cc1 | 3.16 µM (active) | 
5 | Cc1occc1C(=O)N/N=C/c1c(O)ccc2ccccc12 | 1.78 µM (active) | 
6 | O=c1oc2ccccc2c(O)c1Cc1cc(Cl)c2cccnc2c1O | 15.8 µM (active) | 
7 | COc1ccc(OC)c(C(=O)/C=C/c2ccccc2C(F)(F)F)c1 | 3.16 µM (active) | 
8 | CCOC(=O)c1c(SCCN2CCCCC2)n(-c2ccccc2)c(=S)n(-c2ccccc2)c1=O | 22.4 µM (active) | 
9 | COCc1ccc(CN2CCC(C(=O)Nc3cccc(-c4cccc(Cl)c4)c3)CC2)o1 | 25.1 µM (active) | 
10 | Cc1nc(-c2ccc(C(F)(F)F)cc2)sc1C(=O)NN | 14.1 µM (active) | 
11 | CCn1c2ccccc2c2cc(/C=N/NC(=O)c3ccncc3)ccc21 | 1.41 µM (active) | 
12 | O=c1cc(-c2c(F)c(F)c(F)c(F)c2F)oc2ccccc12 | 3.55 µM (active) | 
13 | O=C(COc1nsnc1N1CCOCC1)N/N=C/c1ccccc1O | 14.1 µM (active) | 
14 | COc1ccc(C(=O)Nc2nc(-c3ccc(S(=O)(=O)N4CCOCC4)cc3)cs2)cc1 | 1.78 µM (active) | 
15 | COc1ccc(/C=C/C(=O)Nc2cccc(S(=O)(=O)N3CCCC3)c2)cc1OC |  | -15.2%
16 | Cc1ccc2nc(-c3ccccn3)c(NC3CCCC3)n2c1 |  | -29.6%
17 | CC(O)(c1ccccc1)c1nc(-c2ccncc2)cs1 (centres undefined) |  | 7.8%
18 | Cc1ccc(-c2noc(CCCC(=O)NC3CCCC3)n2)cc1 | 7.94 µM (active) | 
19 | Cc1c(C(=O)N2CCN(c3ccc(F)cc3)CC2)sc2ncnc(N3CCN(c4ccccn4)CC3)c12 | 2.82 µM (active) | 
20 | CC(=O)Oc1ccc(N(C(C)=O)S(=O)(=O)c2ccc(C)cc2)c2ccccc12 | 3.16 µM (active) | 
21 | C=CCn1c(CNc2ccc(C)cc2)nnc1SCC(=O)N/N=C/c1ccc(O)cc1O | 10 µM (active) | 
22 | Cc1cc2nc(-c3nnnn3Cc3ccccc3)c(=O)[nH]c2cc1C |  | -0.827%
23 | O=C(c1cnc(N2CCN(c3ccccn3)CC2)c2ccccc12)N1CCN(c2cccc(Cl)c2)CC1 | 6.31 µM (active) | 

Row | SMILES | Potency | activity change, negative = inhibition
24 | O=C(Nc1nc(-c2ccc(F)c(F)c2)cs1)Nc1ccc(F)cc1F | 1.41 µM (active) | 
25 | CC(C)C1Cc2c(sc3[nH]c(=S)n(Cc4ccccc4)c(=O)c23)CO1 (centres undefined) | 12.6 µM (active) | 
26 | Cc1ccc2nc(SCc3ccc([N+](=O)[O-])cc3)[nH]c2c1 |  | -6.34%
27 | COc1cc(OC)c(OC)cc1/C=C1\CCC/C(=C\c2cc(OC)c(OC)cc2OC)C1=O | 3.98 µM (active) | 
28 | CC1(C)Cc2ccccc2C(NNC(=O)c2ccccn2)=N1 | 15.8 µM (active) | 
29 | Cn1c(SCC(=O)N/N=C/c2ccc([N+](=O)[O-])s2)nnc1-c1ccc(Cl)cc1 | 10 µM (active) | 
30 | COc1ccc2nc(C)cc(Nc3ccc(N4CCOCC4)cc3)c2c1 | 15.8 µM (active) | 
31 | O=C(Nc1nc(NC(=O)c2ccco2)n(-c2ccccc2)n1)c1ccccc1 | 3.16 µM (active) | 
32 | C=CS(=O)(=O)c1c2cc(OC)ccc2nc2ccc(OC)cc12 | 28.2 µM (active) | 
33 | Cn1cc(C(=O)c2ccc(Cl)cc2Cl)cc1C(=O)N/N=C(\N)COc1ccc(Cl)cc1 | 11.2 µM (active) | 
34 | COc1cc([N+](=O)[O-])cc(/C=N/NC(=O)c2ccc(NC(=O)c3ccc(C)cc3)cc2)c1O | 1.41 µM (active) | 
35 | CCOC(=O)COc1ccc(Br)cc1/C=C/c1[nH]c(=O)[nH]c(=O)c1[N+](=O)[O-] |  | -23.6%
36 | Cc1ccc(C(C)C)c(OCc2ccc(C(=O)N/N=C/c3ccc(O)cc3O)cc2)c1 | 1.58 µM (active) | 
37 | CCC(=O)NC(c1ccc(C)cc1)c1cc([N+](=O)[O-])c2cccnc2c1O (centres undefined) | 6.31 µM (active) | 
38 | CCOC(=O)C(C(C)=O)c1c(Br)c(O)c(O)c2c(C(=O)c3ccc(C)cc3)coc12 (centres undefined) | 5.62 µM (active) | 
39 | COc1ccc(C2CC(c3cccc(Cl)c3)=NN2c2ccc(S(N)(=O)=O)cc2)cc1 (centres undefined) | 25.1 µM (active) | 
40 | Cc1cccn2c(=O)c3cc(C(=O)NCCN4CCOCC4)c(=N)n(Cc4ccc(F)cc4)c3nc12 | 7.08 µM (active) | 
41 | CCCCC(=O)NC(c1ccc(Cl)cc1Cl)c1ccc2cccnc2c1O (centres undefined) | 0.708 µM (active) | 
42 | O=C1N(c2ccccc2)C[C@@H]2C[C@@H](c3cc4ccccc4o3)N3CCC[C@@]123 | 0.316 µM (active) | 
43 | O=C(N/N=C/c1ccc(O)cc1O)/C(=C/c1ccccc1)CCO | 0.794 µM (active) | 
44 | CCOc1ccc2[nH]c3c(NCCc4ccc(OC)c(OC)c4)ncnc3c2c1 | 15.8 µM (active) | 
45 | NC(=S)N1OC[C@@H]2COc3ccc4ccccc4c3[C@@H]21 | 14.1 µM (active) | 
46 | CCCCC(=O)NC(c1ccccc1OC)c1ccc2cccnc2c1O (centres undefined) | 2 µM (active) | 

Row | SMILES | Potency | activity change, negative = inhibition
47 | CC1CCN(Cc2c(C(=O)N/N=C/c3cc(Cl)ccc3O)nnn2-c2nonc2N)CC1 | 3.55 µM (active) | 
48 | C/C(=C\C(=O)c1ccc(Br)cc1)NNC(=O)c1ccc(O)cc1 | 14.1 µM (active) | 
49 | CCCC(=O)NC(c1ccccc1)c1ccc2cccnc2c1O (centres undefined) | 2.82 µM (active) | 
50 | N#Cc1c(NCCN)nc(-c2ccco2)c2c1CCCC2 | 25.1 µM (active) | 
51 | Clc1ccc(COC(Cn2ccnc2)c2ccc(Cl)cc2Cl)c(Cl)c1 (centres undefined) | 2.82 µM (active) | 
52 | COc1ccc(-c2cc(CNc3nc(NC(C)C)nc4cc(-c5ccccc5)sc34)on2)cc1 | 11.2 µM (active) | 
53 | CCn1c2ccccc2c2cc(/C=C(/C#N)C(N)=S)ccc21 | 0.447 µM (active) | 
54 | N#Cc1c(N)n(C2OC(CO)C(O)C2O)c2ncnc(N)c12 (centres undefined) | 0.398 µM (active) | 
55 | CN(C)CCNc1ccc2nnn3c4ccc(O)cc4c(=O)c1c23 | 2 µM (active) | 
56 | COc1ccc(N(C(=O)c2snc(C(N)=O)c2N)C(C(=O)NCc2ccc(F)cc2)c2ccc(O)cc2)cc1 (centres undefined) |  | -19.9% [at 57.5 µM]
57 | CNC(=O)c1sc(N2N=C3/C(=C/c4ccccc4)CCCC3C2c2ccccc2)nc1C (centres undefined) | 12.6 µM (active) | 
58 | Cc1nnc(SC(C)C(=O)Nc2ccc(Cl)cn2)n1Cc1ccccc1 (centres undefined) |  | -20.6% [at 57.5 µM]
59 | COc1cc(NS(=O)(=O)c2ccc(N/C=C(\C#N)c3nc4cc(Cl)ccc4o3)cc2)nc(OC)n1 | 3.98 µM (active) | 
60 | Cc1ccc(NC(=O)/C=C/c2ccc([N+](=O)[O-])s2)c(C)c1 | 1.41 µM (active) | 
61 | Cc1cc(C(=O)CN2C(=O)c3ccccc3S2(=O)=O)c(C)n1CC1CCCO1 (centres undefined) | 0.355 µM (active) | 
62 | COc1ccc(Nc2nc(N3CCCC3)c3ccccc3n2)cc1 | 15.8 µM (active) | 
63 | CC[C@@]1(O)C(=O)OCc2c1cc1n(c2=O)Cc2cc3c(CN(C)C)c(O)ccc3nc2-1 |  | -84.6% [at 57.5 µM]
64 | C/C(=N\NC(=O)c1ccc(Cl)c(Cl)c1)c1ccccn1 | 0.178 µM (active) | 
65 | Cc1ccc2c(c1)N(C)/C(=C/c1cccc[n+]1C)S2 | 4.47 µM (active) | 
66 | COc1cccc(C(=O)Nc2nc(-c3ccc(S(=O)(=O)N4CCOCC4)cc3)cs2)c1 | 1.58 µM (active) | 
67 | Cc1cccc(OCCCC(=O)Nc2nc3ccccc3[nH]2)c1 | 0.891 µM (active) | 
68 | O=C(N/N=C/c1cc(Br)cc(Cl)c1O)c1ccc2c(c1)OCO2 | 3.98 µM (active) | 
69 | CC1CCCCN1S(=O)(=O)c1ccc(C(=O)Nc2nnc(-c3ccccc3Cl)o2)cc1 (centres undefined) | 2.51 µM (active) | 

Row | SMILES | Potency | activity change, negative = inhibition
70 | CN1CCC(NC(=O)c2cc(-c3cccc(Br)c3)nc3ccccc23)CC1 | 25.1 µM (active) | 
71 | CN(C)CCNc1cccc2sc3ccc(O)cc3c(=O)c12 | 28.2 µM (active) | 
72 | COc1ccc(C(=O)NCC(=O)N/N=C/c2ccc([N+](=O)[O-])s2)cc1OC | 10 µM (active) | 
73 | C/C(=N\NC(=O)C1COc2ccccc2O1)c1ccccn1 (centres undefined) | 0.631 µM (active) | 
74 | CC(=O)Nc1cc(-c2ccc(C(=O)NC3CC3)cc2)cn2c(-c3cccc(C(C)=O)c3)cnc12 |  | -13.8% [at 57.5 µM]
75 | CCC(O)(CC)C(=O)N/N=C/c1cc(Br)cc(Br)c1O | 17.8 µM (active) | 
76 | CC(N)c1csc(NC(=O)c2cc(C(C)(C)C)nn2Cc2ccccc2)n1 (centres undefined) | 3.16 µM (active) | 
77 | O=C(NN=Cc1ccc(O)cc1O)c1ccccc1NS(=O)(=O)c1cccs1 | 2.82 µM (active) | 
78 | O=C(CSc1ccc2ccccc2n1)N/N=C/c1ccccc1O | 14.1 µM (active) | 
79 | Cc1cccc(/C=N/NC(=O)c2c(-c3ccccc3)noc2C)c1O | 1.26 µM (active) | 
80 | O=C(/C=C\c1ccccc1)NCC(=O)N/N=C/c1ccc(O)cc1O | 15.8 µM (active) | 
81 | Cc1ccc2ccc3cccnc3c2n1 | 4.47 µM (active) | 
82 | CNc1nc2c(N)ncnc2n1[C@H]1O[C@@H](CO)[C@H](O)[C@@H]1O | 2.82 µM (active) | 
83 | CC(=O)NC(c1ccco1)c1cc(Cl)c2cccnc2c1O (centres undefined) | 3.16 µM (active) | 
84 | CC(SC(C)C(=O)NN=Cc1cccc(Cl)c1)C(=O)NN=Cc1cccc(Cl)c1 (centres undefined) |  | -31.9%
85 | Cc1[nH]c(=O)c(C(=O)/C=C/c2ccccc2)c2c1CCCC2 | 7.94 µM (active) | 
86 | CN(C)CCNc1ccc2ncn3c4ccc(O)cc4c(=O)c1c23 | 1 µM (active) | 
87 | CCc1sc(C(=O)Nc2nc(-c3ccccn3)cs2)cc1C | 8.91 µM (active) | 
88 | COc1ccc(Cn2c(O)c(/C=N/NC(=O)c3cccnc3)c3ccccc3c2=O)cc1 | 14.1 µM (active) | 
89 | O=C(NCC1CC1)c1ccc2c(c1)S(=O)(=O)c1cc(Cl)ccc1C2=O |  | -23.7%

Reference: PubChem BioAssay AID1745848 (National Center for Advancing Translational Sciences (NCATS), 2022)
